From PubChem BioAssay (Tox21)
Values without a mark were called inactive. The call rests on the fitted dose curve; in most records, active means well fitted curve in the direction sought with a large enough effect in the repeat runs; inconclusive means weak or mixed curves; inactive means flat fitted curve, though single readings scatter.

Experiment: qHTS assay to test for compound auto fluorescence at 535 nm (green) in HepG2 cell free culture (AID 720686)
Conditions: Cell-free medium, green autofluorescence 485/535 nm; series mostly up to 91.3 µM; fluorescence, % of fluorescein control: at the top concentration
From the text: U.S. Tox21 Program National Center for Advancing Translational Sciences [NCATS] NIH Chemical Genomics Center [NCGC] U.S. Environmental Protection Agency [EPA] National Institutes of Environmental Health Sciences [NIEHS] National Toxicology Program [NTP] U.S. Food and Drug Administration [FDA] Tox21 Assay Overview: Compound auto fluorescence often interferes with screening of the compound library against various biological targets and signaling pathways. Some of these compounds may have fluorophoric properties. Such properties may interfere with the assay outputs resulting in false positives and/or negatives. To decrease such complications and ensure the compound activities are relevant in terms of biological response, the Tox21 10K compound library was screened for auto fluorescence. From the fluorophores used as reporter signals in our screening assays, the auto fluorescence equivalencies of compounds against three fluorophores have been evaluated: Triamterene, Fluorescein and Rose Bengal sodium for blue, green and red fluorescence, respectively. The fluorescence intensities were measured using Excitation/Emission wavelengths at 405/460nm, 485/535nm and 540/590nm for blue, green and red labels, respectively. This assay includes the green fluorescence data.
Tox21 Assay Protocol Summary: 5 uL of culture medium (MEM containing 10% FBS) per well was dispensed into black wall/clear bottom 1536-well plates using a Multidrop Combi Dispenser (ThermoFisher Scientific, Waltham, MA). After 23 nL compound or DMSO vehicle was transferred into assay plate by a pintool work station (Kalypsys, San Diego, CA), fluorescence intensities in the assay plates were measured by an Envision (PerkinElmer, Shelton, CT) plate reader using three labels for measuring blue, green and red fluorescence at […] 460, 535 and 590nm respectively.
On the % scale 0 is the no-effect control and ±100 the full control effect.

Row | SMILES | fluorescence, % of fluorescein control
1 | C#CC1(O)CCCCC1 | 0.0163%
2 | CC(Cc1ccc(O)cc1)NCC(O)c1cc(O)cc(O)c1 (stereo not given) | -0.015% [at 46 µM]
3 | CCOP(=O)(Sc1ccccc1)Sc1ccccc1 | -0.0004%
4 | BrCCCBr | 0.0053% [at 95.7 µM]
5 | [C-]1=CC=CC1.[Cl][Zr+2][Cl].c1cc[cH-]c1 | 0.126% [at 95.7 µM]
6 | Nc1cc(Cl)ccc1Cl | -0.0353%
7 | COc1ccc2c(c1OC)C(=O)O[C@@H]2[C@H]1c2cc3c(cc2CCN1C)OCO3 | -0.106%
8 | Nc1nc(N)nc(Cl)n1 | 0.0065%
9 | Brc1cccc(-c2ccccc2)c1 | -0.0268%
10 | CCOP(=S)(NC(C)C)Oc1ccccc1C(=O)OC(C)C (stereo not given) | 0.202%
11 | S=C=Nc1ccccc1 | -0.0028% [at 95.7 µM]
12 | NC(=O)C(Cl)Cl | -0.0642%
13 | CC(C)c1c(CN(C)C(C)Cc2ccccc2)n(C)n(-c2ccccc2)c1=O (stereo not given) | -0.009% [at 18.6 µM]
14 | CN1CCc2cc(Cl)c(O)cc2[C@H]2c3ccccc3CC[C@@H]21 | -0.0028% [at 46 µM]
15 | CC[C@H](C)[C@H]1O[C@]2(C=C[C@@H]1C)C[C@@H]1C[C@@H](C/C=C(\C)[C@@H](O[C@H]3C[C@H](OC)[C@@H](O[C@H]4C[C@H](OC)[C@@H](NC)[C@H](C)O4)[C@H](C)O3)[C@@H](C)/C=C/C=C3\CO[C@@H]4[C@H](O)C(C)=C[C@@H](C(=O)O1)[C@]34O)O2 | -0.0233%
16 | CCC(C)c1cccc(C(C)CC)c1O (stereo not given) | -0.05%
17 | N#Cc1ccc(N(CC(N)=O)CC(F)(F)F)cc1C(F)(F)F | -0.0711%
18 | Oc1cc(Cl)cc(Cl)c1 | -0.207%
19 | O=S1(=O)OCC2C(CO1)C1(Cl)C(Cl)=C(Cl)C2(Cl)C1(Cl)Cl (stereo not given) | -0.0083%
20 | CC(=O)C(Cl)C(=O)N(C)C (stereo not given) | 0.0626%

Row | SMILES | fluorescence, % of fluorescein control
21 | Cc1nn(-c2cc(NS(C)(=O)=O)c(Cl)cc2Cl)c(=O)n1C(F)F | 0.143%
22 | ClCBr | -0.0154% [at 95.7 µM]
23 | CCC1COC(Cn2cncn2)(c2ccc(Cl)cc2Cl)O1 (stereo not given) | 0.154%
24 | CCC1(CC)C(=O)N=C(O)NC1=O | -0.12%
25 | COP(=S)(NC(C)C)Oc1ccc(C)cc1[N+](=O)[O-] (stereo not given) | -0.112%
26 | COc1ccc(Cc2nccc3cc(OC)c(OC)cc23)cc1OC | -0.0438% [at 18.6 µM]
27 | COP(=O)(OC)O/C(=C\Cl)c1cc(Cl)c(Cl)cc1Cl | -0.0041%
28 | CCNc1nc(NC(C)C(C)C)nc(SC)n1 (stereo not given) | 0.0128%
29 | O=C(Cl)c1ccccc1F | 0.0114%
30 | Clc1ccc(C(Cl)(Cl)Cl)cc1Cl | 0.0452%
31 | CN(C)CCc1c[nH]c2ccccc12 | -0.0213% [at 95.7 µM]
32 | CCCCCCC[CH2][Sn]([Cl])([Cl])[CH2]CCCCCCC | -0.001%
33 | CCC(C)Nc1c([N+](=O)[O-])cc(C(C)(C)C)cc1[N+](=O)[O-] (stereo not given) | 0.0184%
34 | [Cl-].[Cl-].[Cl-].[Yb+3] | -0.0455%
35 | COC(=O)C(C)N(C(=O)c1ccco1)c1c(C)cccc1C (stereo not given) | 0.168%
36 | O=C(NC(=O)c1ccccc1Cl)Nc1ccc(OC(F)(F)F)cc1 | 0.083%
37 | N#Cc1c2ccccc2cc2ccccc12 | 0.0774%
38 | Cc1ccc(C)c2ccccc12 | 0.121%
39 | Oc1ccc(Cl)c(Cl)c1 | 0.0044%
40 | c1csc(-c2ccc(-c3cccs3)s2)c1 | -0.0212%
